# Experimental data as given in the supplement of paper PMC5662767.
# Counter-ions that a name gives are not always drawn.
# System: Drosophila S2 cl14 SmoIP sensor cells
# Assay: normalized SmoIP GFP fluorescence (untreated unstimulated = 0%, untreated Hh-stimulated = 100%); higher = more Smo activation sensor fluorescence
# Conditions: compound concentration: 2 uM, 24 h
# [1] = stimulation: Hh conditioned medium (+Hh)
# [2] = stimulation: mock conditioned medium (-Hh)
# 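Note: flow cytometry read-out as median GFP intensity of gated cells, compounds added 30 min before Hh-conditioned or mock medium, mock-treated cells serving as unstimulated baseline.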
SMILES,normalized SmoIP GFP fluorescence [1],normalized SmoIP GFP fluorescence [2]
"CO[C@H]1/C=C\C=C(/C)C(=O)NC2=CC(=O)C(NCCN(C)C)=C(C[C@@H](C)C[C@H](OC)[C@H](O)[C@@H](C)/C=C(\C)[C@@H]1OC(N)=O)C2=O [17-DMAG,Hydrochloride-Salt]",219%,44.8%
CCOC(=O)c1ccc(N2NC(=O)C(=Cc3ccc([N+](=O)[O-])o3)C2=O)cc1,119%,8.94%
Cc1ccc(NC(=O)c2cccc(N(C)C)c2)cc1NC(=O)c1ccc(O)cc1,120%,-14.7%
O=C(Nc1ccncc1)c1cc([N+](=O)[O-])ccc1Cl,114%,-2.82%
CC(=O)O[C@]1(C(C)=O)CC[C@H]2[C@@H]3C[C@H](C)C4=CC(=O)CC[C@]4(C)[C@H]3CC[C@@]21C [Medroxyprogesterone-acetate],116%,-1.83%
CC1(C)CC(=O)c2c(C(F)(F)F)nn(-c3ccc(C(N)=O)c(N[C@H]4CC[C@H](O)CC4)c3)c2C1,178%,12.3%
CN1CCC[C@@H]1CCO[C@](C)(c1ccccc1)c1ccc(Cl)cc1 [Clemastine-Fumarate],104%,10.7%
Oc1cccc(-c2nc(N3CCOCC3)c3oc4ncccc4c3n2)c1,85.1%,4.26%
CC[C@H](NC(=O)[C@H](C)NC)C(=O)N1C[C@@H](O)C[C@H]1Cc1c(-c2[nH]c3cc(F)ccc3c2C[C@@H]2C[C@H](O)CN2C(=O)[C@H](CC)NC(=O)[C@H](C)NC)[nH]c2cc(F)ccc12,78.2%,-2.08%
O=C(O)c1ccc(C=C2SC(=S)N(c3cccc(C(F)(F)F)c3)C2=O)cc1 [cftrinh-172],121%,2.24%
NC(=O)c1ccc(I)c([N+](=O)[O-])c1,115%,-5.22%
OC(CN1CCN(c2cccc(Cl)c2)CC1)C(c1ccccc1)c1ccccc1 (stereo not drawn),109%,-4.89%
O=C(Nc1c(Cl)cncc1Cl)c1ccc(OC(F)F)c(OCC2CC2)c1 [Roflumilast(Daxas)],134%,-8.23%
CC(C)C[C@H](NC(=O)[C@H](Cc1ccccc1)NC(=O)c1cnccn1)B(O)O [Bortezomib],70.3%,52.4%
C[C@@]1(c2cc(-c3cncnc3)c(F)cc2F)CCSC(N)=N1,97%,10.2%
O=C(NC[C@H]1CN(c2ccc(N3CCOCC3=O)cc2)C(=O)O1)c1ccc(Cl)s1 [Rivaroxaban],103%,-1.34%
CC(C)CCN1c2nc(Nc3cc(F)c(O)c(F)c3)ncc2N(C)C(=O)C1C (stereo not drawn),144%,1.61%

SMILES,normalized SmoIP GFP fluorescence [1],normalized SmoIP GFP fluorescence [2]
CO[C@H]1C[C@@H]2CC[C@@H](C)[C@@](O)(O2)C(=O)C(=O)N2CCCC[C@H]2C(=O)O[C@H]([C@H](C)C[C@@H]2CC[C@@H](OCCO)[C@H](OC)C2)CC(=O)[C@H](C)/C=C(\C)[C@@H](O)[C@@H](OC)C(=O)[C@H](C)C[C@H](C)/C=C/C=C/C=C/1C [Everolimus(RAD001)],32.9%,-10.1%
Cc1cc(C)c2c(c1)[C@@H](N(Cc1cc(C(F)(F)F)cc(C(F)(F)F)c1)c1nnn(C)n1)CCCN2CC1CCC(C(=O)O)CC1 (stereo partly drawn),105%,-5.15%
C=CCc1cccc(/C=N/NC(=O)CN2CCN(Cc3ccccc3)CC2)c1O,154%,-5.53%
CNC(=O)c1cccc(-c2ccc3c(N4CCOC[C@@H]4C)nc(N4CCOC[C@@H]4C)nc3n2)c1,65.7%,-4.47%
COc1ccccc1Oc1c(NS(=O)(=O)c2ccc(C(C)(C)C)cc2)nc(-c2ncccn2)nc1OCCO [bosentan-hydrate],109%,-1.63%
Oc1cc(O)cc(/C=C/c2ccc(O)c(O)c2)c1 [piceatannol],114%,-2.08%
O=C1[C@H](Cc2ccc(O)cc2)N2C(=O)CCN(C(=O)NCc3ccccc3)[C@H]2CN1Cc1cccc2ccccc12,125%,-2.82%
Nc1nc(CC(=O)Nc2ccc(CCNC[C@H](O)c3ccccc3)cc2)cs1 [mirabegron-ym178],108%,-5.15%
C[C@@H]1C(=O)O[C@H]2C[C@@]34[C@H]5C[C@@H](C(C)(C)C)[C@]36[C@@H](OC(=O)[C@@H]6O)O[C@@]4(C(=O)O5)[C@]21O [ginkgolide-a],99.5%,-2.08%
CNCCCC12CCC(c3ccccc31)c1ccccc12 [Maprotiline-hydrochloride],123%,-0.116%
Oc1ccc([C@H]2COc3cc(O)ccc3C2)cc1 [equol],107%,-3.9%
Cc1cc(C(C)(C)C)c(O)c(C)c1CC1=NCCN1 [Oxymetazoline-hydrochloride],95.8%,-3.5%
COc1ccccc1N1CCN(CCCNc2cc(=O)n(C)c(=O)n2C)CC1 [urapidil-hydrochloride],110%,-7.96%
Cc1ncc(-c2ccnc(Nc3ccc(S(C)(=O)=O)cc3)n2)n1C(C)C,156%,11.2%
C[C@]1(O)C[C@@H](c2nc(-c3ccc4ccc(-c5ccccc5)nc4c3)c3c(N)nccn32)C1,108%,-11%
C=CCn1c(=O)c2cnc(Nc3ccc(N4CCN(C)CC4)cc3)nc2n1-c1cccc(C(C)(C)O)n1,58.7%,-13.9%
O=C(NC(NC(=S)Nc1ccc(F)c([N+](=O)[O-])c1)C(Cl)(Cl)Cl)C(c1ccccc1)c1ccccc1 (stereo not drawn),108%,0.815%
